# Results published in PubChem BioAssay AID588342 (National Center for Advancing Translational Sciences (NCATS), 2011).
# About 25,000 (6.9%) of roughly 360,000 compounds were called active. Another 9% or so got no clear call; they are omitted. The sample holds actives, similar compounds and a random draw of the others, so the mix is not that of the screen. The call rests on the fitted dose curve; in most records, active means well fitted inhibition curve with a large enough effect; inconclusive means small, poorly fitted or top-dose-only effect; inactive means flat fitted curve, though single readings scatter.
# Target: Luciferin 4-monooxygenase (Photinus pyralis) (UniProt P08659)
# Test: qHTS profiling assay for firefly luciferase inhibitor/activator using purifed enzyme and Km concentrations of substrates (counterscreen for miR-21 project); further: nearly all actives have a fitted effect of over 55% in size;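 on activity change, negative = inhibition: plate controls were vehicle for no effect and reference inhibitor for full effect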
# Details: purified FLuc, luminescence inhibition; series mostly up to 57.5 µM; activity change, negative = inhibition: at the top concentration
# Outline: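 Biochemical qHTS of compounds, final roughly 60 µM downward over six points, against 10 nM purified firefly luciferase using Km concentrations of substrates (10 uM D-luciferin, 10 uM ATP) in Tris acetate pH 7.5 buffer; luminescence output.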
# Potency means the concentration at half of the fitted maximal effect.
# Luciferin 4-monooxygenase (Photinus pyralis), sequence (P08659 whole entry, looked up): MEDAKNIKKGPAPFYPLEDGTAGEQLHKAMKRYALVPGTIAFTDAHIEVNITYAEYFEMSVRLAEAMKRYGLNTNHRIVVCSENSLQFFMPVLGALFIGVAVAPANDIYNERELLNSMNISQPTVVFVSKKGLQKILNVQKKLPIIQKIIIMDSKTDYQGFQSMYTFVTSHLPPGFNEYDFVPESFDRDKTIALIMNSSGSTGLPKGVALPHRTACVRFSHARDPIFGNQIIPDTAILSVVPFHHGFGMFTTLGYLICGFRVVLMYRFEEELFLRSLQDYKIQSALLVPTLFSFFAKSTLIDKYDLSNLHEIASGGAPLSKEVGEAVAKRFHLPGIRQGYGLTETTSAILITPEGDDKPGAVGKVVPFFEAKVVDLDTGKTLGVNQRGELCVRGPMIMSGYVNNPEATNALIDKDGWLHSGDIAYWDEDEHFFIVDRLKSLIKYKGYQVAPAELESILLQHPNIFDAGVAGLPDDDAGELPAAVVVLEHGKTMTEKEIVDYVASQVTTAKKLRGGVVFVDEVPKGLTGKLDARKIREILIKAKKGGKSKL
SMILES,"activity change, negative = inhibition",Potency
COc1ccc(C(=O)NC2CC(C)(C)Cc3c2cnn3-c2ccccc2)c(OC)c1 (configuration not stated),2.3% (inactive),
N#Cc1cccc(NC(=O)C2CCCN(C(=O)c3ccc(Cl)cc3)C2)c1 (configuration not stated),-1.14% (inactive),
CC(C)Cn1c(=O)c2ccccc2n2c(CCC(=O)N3CCN(c4cccc(Cl)c4)CC3)nnc12,4.18% (inactive),
Cc1cc(/C=N/Nc2ccc([N+](=O)[O-])cn2)c(C)n1-c1cccc(C(=O)O)c1,-16.1% (inactive),
Cc1ccc(C)c(OCC(=O)Nc2sc3c(c2C#N)CCCC3)c1C,-19.4% (inactive),
O=C(Nc1cccc(OCC(=O)N2CCOCC2)c1)C1CCCCC1,0.505% (inactive),
CCOC(=O)CN1C(C(=O)c2ccccc2)=C(OC(=O)C(C)(C)C)c2ccccc2S1(=O)=O,3.84% (inactive),
COc1cccc2cc(C(=O)N(C)C)c(=O)oc12,4.57% (inactive),
COc1ccc(NC(=O)COCc2cc(-c3ccco3)on2)cc1,-10.2% (inactive),
CCOc1ccc(N2C(=O)CC(N(CCc3ccc(OC)c(OC)c3)C(=S)Nc3ccccc3)C2=O)cc1 (configuration not stated),0.272% (inactive),
O=C1CCC(C(=O)N2CCN(c3ccccc3Cl)CC2)CN1CC1CCCCC1 (configuration not stated),-1.63% (inactive),
C[C@@H](NC(=O)[C@@H]1Cc2ccccc2CN1)C(=O)NC1CCCC1,0.763% (inactive),
CCn1c(CNC(=O)c2ccco2)nnc1SCC(=O)Nc1cccc(F)c1,4.49% (inactive),
Nc1cccc(-c2cc(-c3ccccc3)nc(-c3cccc(N)c3)n2)c1,1.65% (inactive),
Cn1c2c(c(=O)n(C)c1=O)C(c1cccc([N+](=O)[O-])c1)Nc1ccccc1O2 (configuration not stated),9.28% (inactive),
Cc1ccc(C(=O)NCCSc2c(C)[nH]c3ccccc23)cc1C,3.87% (inactive),
COc1ccc2oc(=O)c(C(=O)NCc3ccccn3)cc2c1,-18.7% (inactive),
O=C(CC1Oc2ccccc2NC1=O)NCc1ccc(F)cc1 (configuration not stated),-1.72% (inactive),
CCc1ccc(C2C(C(=O)Nc3ccccc3)=C(C)Nc3c(C(=O)Nc4ccc(C)cc4)cnn32)cc1 (configuration not stated),-4.9% (inactive),
COc1cc(/C=N/NC(=O)CNC(=O)c2ccncc2)ccc1OC(C)=O,3.06% (inactive),
COc1ccc(/C=C2\SC(=O)N(CCC(=O)NCCCn3ccnc3)C2=O)cc1,,13.5 µM (active)
COc1ccc(C(=O)O/N=C(\N)c2ccccn2)cc1[N+](=O)[O-],,12 µM (active)

SMILES,"activity change, negative = inhibition",Potency
Cn1nccc1NC(=O)CC(CC(=O)O)c1ccccc1 (configuration not stated),-0.627% (inactive),
CC(C)OCCCNC(=O)CNC(=O)c1cccs1,0.296% (inactive),
Cc1ccc2nc(-c3ccncc3)cc(C(=O)Nc3ccc(OC(F)F)cc3)c2c1,-7.69% (inactive),
Cc1nn(CC(=O)Nc2ccc(C#N)cc2)c(C)c1[N+](=O)[O-],1.77% (inactive),
COc1ccc(S(=O)(=O)c2c(Nc3ccc(C)cc3)sc(C(=O)c3ccc(C)cc3)c2N)cc1,-0.422% (inactive),
Cc1cccc(C)c1OCCN1CCOCC1,2.23% (inactive),
COc1ccc(-n2ncc3c(N4CCc5ccccc54)ncnc32)cc1,,0.379 µM (active)
CCn1c(SCC(=O)NC2CCCC2)nnc1-c1ccoc1C,0.285% (inactive),
COc1cc(OC)c(C(=O)Nc2ccccc2-c2ccccc2)cc1OC,4.62% (inactive),
Cc1ccc(S(=O)(=O)N2CCC(C(=O)OCC(=O)N3CC(=O)Nc4ccccc43)CC2)cc1,0.335% (inactive),
COc1cccc(CNC(=O)C(=O)NCC(c2cccs2)S(=O)(=O)c2ccccc2)c1 (configuration not stated),-0.915% (inactive),
COC(=O)c1ccc(NCC(=O)c2ccccc2)cc1,,1.51 µM (active)
O=C(Cn1cnc([N+](=O)[O-])n1)NCCc1ccccc1,6.43% (inactive),
CSCCC(NC(=O)c1ccccc1)C(=O)N1CCCCCCC1 (configuration not stated),0.843% (inactive),
COc1cc(C)c(Cl)cc1S(=O)(=O)n1ccnc1,-8.56% (inactive),
COC(=O)c1ccc(NC(=O)c2ccccc2NS(=O)(=O)c2ccccc2)cc1,,16.9 µM (active)
Cc1ccc(CNC(=O)CSc2nnc3c(n2)[nH]c2ccc(F)cc23)cc1,2% (inactive),
Cn1c(CCN2CCCCCC2)nc2cc(NC(=O)Nc3ccccc3)ccc21,,21.3 µM (active)
COc1cc(C(=O)N2CCC(c3ccncc3)CC2)cc(OC)c1OC,-0.564% (inactive),
CS(=O)(=O)c1ccc(-c2nnc(NC(=O)c3ccc4c(c3)OCCO4)o2)cc1,-2.9% (inactive),
O=C(CN1CCN(c2ccc(O)cc2)CC1)Nc1ccc(-c2ccccc2)cc1,2.93% (inactive),
CCOC(=O)C1CCCN(CC(=O)Nc2cc(C)c3c(=O)oc4ccccc4c3n2)C1 (configuration not stated),-2.78% (inactive),

SMILES,"activity change, negative = inhibition",Potency
O=C(CN1C(=O)COc2ccc(Cl)cc21)Nc1ccc(N2CCOCC2)cc1,-0.823% (inactive),
Cc1nn(CC(=O)Nc2ccc3c(c2)nc(CN2CCCCC2)n3C)c(=O)c2ccccc12,3.59% (inactive),
C[C@H](NC(=O)c1ccccc1)C(=O)OCC(=O)c1c[nH]c2ccccc12,-19.2% (inactive),
CC1(NC(=O)CCS(=O)(=O)c2ccc(Cl)cc2)CCS(=O)(=O)C1 (configuration not stated),1.48% (inactive),
O=C(Cc1cccs1)N1CCCC(c2nc(-c3ccc(S(=O)(=O)N4CCCC4)cc3)no2)C1 (configuration not stated),-0.16% (inactive),
O=C(Nc1ccc2oc(-c3ccccc3F)nc2c1)c1ccco1,,6.01 µM (active)
CCn1cc(C(=O)NCc2ccccc2)c(=O)c2cc(S(=O)(=O)N3CCCCC3)ccc21,-1.44% (inactive),
Cc1ccc(NC(=O)c2cccnc2C(=O)Nc2ccc(C)cc2)cc1,-13.1% (inactive),
COc1ccc2c(C)c(CCC(=O)NC3CC3)c(=O)oc2c1C,-18.3% (inactive),
COc1ccc(Br)cc1/C=N/NC(=O)c1cccc(S(=O)(=O)N2CCOCC2)c1,5.78% (inactive),
CCOc1ccc(N(Cc2ccccc2)C(=O)c2nc(SCC)ncc2Cl)cc1,-9.15% (inactive),
COc1cc2ccccc2cc1C(=O)N1CCOCC1,4.45% (inactive),
Cc1cc2c(=O)n(CC(=O)NCC(=O)Nc3ccc(C(C)C)cc3)cnc2s1,0.706% (inactive),
Cc1ccc(-n2c(=O)c3cccnc3n2CC(=O)Nc2ccccc2C(F)(F)F)cc1C,2.79% (inactive),
COc1ccccc1N=C(C)C1=C(O)COC1=O,2.19% (inactive),
CCC1CCCCN1C(=S)Nc1ccc(S(=O)(=O)Nc2ncccn2)cc1 (configuration not stated),2.39% (inactive),
COc1ccc(CCC(=O)OCC(=O)Nc2ccc(C)c(S(=O)(=O)N(C)C)c2)cc1,-10.3% (inactive),
COc1cc(OC)cc(C(=O)Nc2nnc(SCC(=O)NCC3CCCO3)s2)c1 (configuration not stated),,15.1 µM (active)
COc1ccc(Cl)cc1NC(=O)CN(C)C(=O)c1ccc2n[nH]nc2c1,4.74% (inactive),
Cc1ccc(NC(=O)C(C)Sc2nnc(C3CC3)n2C2CC2)cc1S(=O)(=O)N1CCOCC1 (configuration not stated),12.6% (inactive),
COc1ccc(C(=O)NCc2ccc(Cl)cc2)cc1S(=O)(=O)N1CCCC1,-5.91% (inactive),
COc1cccc2sc(Nc3nc(C)c(C(C)=O)s3)nc12,,6.75 µM (active)

SMILES,"activity change, negative = inhibition",Potency
CS(=O)(=O)c1ccc(-c2nnn(CC(=O)Nc3ccc4c(c3)OCCO4)n2)cc1,-1.07% (inactive),
N=C1/C(=C/c2cccn2-c2cccc([N+](=O)[O-])c2)C(=O)N=C2SC=CN12,4.38% (inactive),
CSc1nc(=O)c2c(n1C)NC(=O)CC2c1ccccc1OC(C)C (configuration not stated),-0.768% (inactive),
CCOC(=O)c1c(Cc2ccc(Cl)cc2)c[nH]c1C,,19 µM (active)
CC(=O)N1c2ccc(S(=O)(=O)N(C)CC(=O)N(C)Cc3ccccc3)cc2CC1C (configuration not stated),4.32% (inactive),
CCn1c(Cc2ccc(OC)cc2)nnc1SCC(=O)Nc1ccc(N2CCOCC2)cc1,,23.9 µM (active)
CC1=NN(Cc2ccccc2)C(=O)/C1=C/c1ccc(N(C)C)cc1,,6.75 µM (active)
CCOc1ccc(NC(=O)CN(C)C(=O)Cn2c(=O)cnc3ccccc32)cc1OCC,3.02% (inactive),
O=C(Nc1ccc(CN2CCOCC2)cc1)c1cc(Cl)ccc1Cl,-1.52% (inactive),
CNC(=O)c1sc(NCc2ccccc2OC)nc1C,-3.58% (inactive),
CC(C)(C)OC(=O)N1CCC(c2c(C(=O)NCCc3ccsc3)cnn2-c2ccc(F)cc2F)CC1,-7.33% (inactive),
CC(C)Oc1ccc(/C=C(\NC(=O)/C=C/c2ccco2)C(=O)NCCc2nc3ccccc3[nH]2)cc1,7.21% (inactive),
Cc1ccc(-c2cn3cc(C)ccc3n2)cc1,,0.107 µM (active)
NC(CSC12CC3CC(CC(C3)C1)C2)C(=O)O (configuration not stated),2.42% (inactive),
CC(C)(C)C1C/C(=C/c2ccco2)C(=O)/C(=C/c2ccco2)C1 (configuration not stated),8.48% (inactive),
O=C(/C=C/NCc1ccc(F)cc1)c1ccccc1,,16.9 µM (active)
COc1cc(C(=O)Nc2ccc(OCc3cc(=O)n4cc(C)sc4n3)cc2)cc(OC)c1OC,-2.09% (inactive),
O=C(c1ccc2c(c1)OCO2)N1CCOCC1,-1.93% (inactive),
CC(=O)Nc1c(C)nn(-c2ccccc2)c1N1CCC(C(=O)Nc2cc(Cl)ccc2C)CC1,-9.72% (inactive),
COc1cccc(C(=O)Nc2ccc(N3CCCC3)cc2)c1,,4.26 µM (active)
COC(C[C@H](O)CC(=O)COCc1ccccc1)OC,-2.58% (inactive),
O=C1N(Cc2ccccc2)c2ccc(Cl)cc2C1(O)c1c[nH]c2ccccc12 (configuration not stated),-10.9% (inactive),

SMILES,"activity change, negative = inhibition",Potency
Clc1ccc2nc(CSc3ccccc3)cn2c1,,0.849 µM (active)
COc1cccc(/C=C/c2ccc3ccccc3n2)c1OC(C)=O,,5.36 µM (active)
S=c1[nH]nc(/C=C/c2ccccc2)o1,,26.9 µM (active)
O=C(COC(=O)c1ccccc1C(=O)c1ccccc1)c1ccco1,1.88% (inactive),
O=C(Nc1ccccc1)Nc1ccccc1C(=O)NCc1ccco1,,15.1 µM (active)
Cc1cc2nc(-c3ccc(NC(=O)c4cc5ccccc5o4)cc3)oc2cc1C,,23.9 µM (active)
O=C(COC(=O)c1cc(S(=O)(=O)N2CCOCC2)ccc1Cl)NCCc1ccccc1,4.26% (inactive),
O=C(CSc1nc(=O)n(Cc2cccnc2)c2c1CCC2)Nc1ccc(F)cc1F,-2.48% (inactive),
COc1ccccc1CNc1nccn(-c2ccc(F)cc2)c1=O,-2.26% (inactive),
FC(F)(F)c1ccnc(Oc2ccc(C3=NCCS3)cc2)c1,,3.38 µM (active)
O=C(Nc1ccccc1)c1ccco1,-18.2% (inactive),
Cc1ccc(N(CC(=O)NCC(C)c2ccccc2)S(=O)(=O)N(C)C)cc1 (configuration not stated),-1.89% (inactive),
COc1cc(NC(=O)CCn2nc(C)cc2C)cc(OC)c1OC,-2.4% (inactive),
N#Cc1c(N2CCCCC2)nc(N)c2c(N)nc(SCC(=O)O)cc12,,8.49 µM (active)
OCc1cnc(SCc2ccc(F)cc2)n1Cc1ccc(F)cc1,-8.03% (inactive),
CCCOc1ccc(-c2nc(N)n[nH]2)cc1,,13.5 µM (active)
COc1ccc([C@H]2CC(=O)C=C(c3ccc(C)cc3)C2)cc1,-13.8% (inactive),
CC(=O)Nc1nc(C)c(-c2csc(Nc3ccc(S(N)(=O)=O)cc3)n2)s1,-1.06% (inactive),
CC(=O)C1=C(C)NC(=O)NC1c1ccc2c(c1)OCO2 (configuration not stated),4.8% (inactive),
